# Inconclusive results are not listed. Where a call stands in place of a potency, no number is given. Activity calls are given as the source filed them. Calls come from the whole dose curve; as a rule, active = well fitted inhibition curve with a large enough effect; inconclusive = small, poorly fitted or top-dose-only effect; inactive = no such curve, though single readings can be large or run the other way.
# Assays:
# [1] = system: Zika virus NS2B-NS3 protease (unlinked complex); assay: Primary screen GU Rhodamine qHTS for Zika virus inhibitors: Unlinked NS2B-NS3 protease assay (AID 1347159); note: nearly all actives have a fitted effect of over 60% in size
# In short: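 Unlinked NS2B/NS3, 25 nM; Rhod110 peptide, 1.5 microM; compounds, up to 114 microM. Reaction run 15 min at RT in 10 mM Tris-HCl pH 8.0, 0.01% Tween 20; kinetic fluorescence change fitted with a 4-parameter Hill model.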
# [2] = system: Zika virus NS2B-NS3 protease (linked construct); assay: Primary screen NINDS Rhodamine qHTS for Zika virus inhibitors (AID 1347160); note: nearly all actives have a fitted effect of over 55% in size
# In short: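 Single-chain NS2B-NS3 protease, 25 nM, pH 8.0; compounds preincubated 15 min. Activity: Rhodamine110 release from 1.5 microM substrate over 15 min, room temperature, data fitted to 4-parameter Hill.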
# Potency is the fitted concentration of half-maximal effect.
Structure (SMILES),Potency [1],Potency [2]
O=C(/C=C/c1ccccc1O)O[C@@H]1O[C@H](CO)[C@@H](O)[C@H](O)[C@H]1O,inactive,inactive
C=C1C(=O)O[C@@H]2[C@H]1CC[C@H](C)C(CCC(=O)O)C2(C)O (some centres undefined),inactive,inactive
CC1=CC2/C=C(\C)CCC(O)C/C=C/C(=O)OC23C(=O)NC(CC(C)C)C3C1C (centres undefined),inactive,inactive
CCCC(Nc1nc(-c2ccc(NC(=O)NCC)c(OC)c2)ncc1C)c1cccnc1 (centres undefined),inactive,inactive
C=C1C(=O)OC2C=C(C)CC/C=C(\CO)CC(O)C12 (centres undefined),inactive,inactive
O=C(NC1CCC1)c1ccc(C#Cc2cccc(F)c2)nc1,inactive,inactive
CCC(C)CC(=O)OC1C(=O)C(CO)=CC(O)C1C(C)C (centres undefined),inactive,inactive
COc1ccccc1OCCNCC(O)CCOc1cccc2[nH]c3ccccc3c12 (centres undefined),inactive,inactive
O=C(NCc1ccccc1-c1ccccc1C(=O)NCCc1ccccn1)OCc1ccccc1,inactive,inactive
N#Cc1cc(CN2CCC(Nc3ncnc4sc(Cl)cc34)CC2)ccc1F,inactive,inactive
CN(c1ccc(NC(=O)Nc2ccccc2)cc1)S(=O)(=O)c1cnn(-c2ccc(F)cc2)c1,inactive,inactive
NC(=O)c1cccc2[nH]c(-c3ccc(C4CCCN4)cc3F)nc12 (centres undefined),inactive,inactive
CC(C)(O)c1ccn2c(-c3ccc(F)c(-c4ccc(F)cc4C#N)c3)cnc2c1F,inactive,inactive
C=C1C(=O)O[C@@H]2C(OC(=O)/C(C)=C\C)/C(C)=C\C(=O)/C=C(\C)C[C@H](O)[C@@H]12 (some centres undefined),inactive,inactive
Nc1nc2c(c(N3CC[C@@H](N)C3)n1)CCCc1ccccc1-2,inactive,inactive
COC(=O)c1cc2c(C(F)(F)F)cc(-c3ccccc3)cc2n1O,12.6 µM (active),15.8 µM (active)
C=CCC1=C[C@]2(OC)[C@H](C)[C@@H](c3ccc4c(c3)OCO4)O[C@]2(OC)CC1=O,inactive,inactive
Cn1ncc(Cl)c1-c1cc(C(=O)N[C@H](CN)Cc2cccc(F)c2)sc1Cl,inactive,inactive
Cc1cn2c(n1)Cc1ccc(Cl)cc1C(c1ccc(N)cc1)=N2,inactive,inactive

Structure (SMILES),Potency [1],Potency [2]
CC(=O)Nc1nc(C)c(-c2nc(N3CCCC(O)C3)no2)s1 (centres undefined),inactive,inactive
Cn1cc(-c2cnn3c(N)c(Br)c([C@@H]4CCCNC4)nc23)cn1,inactive,inactive
O=C(NCC1(N2CCN(c3ccccc3)CC2)CCOCC1)c1cccnc1Sc1ccccc1,inactive,inactive
O=C(Nc1nnc(-c2ccc3c(c2)OCCO3)o1)C1CCCCC1,inactive,inactive
COC(=O)CC[C@@H](C)C1CCC2C3CCC4C[C@H](OC(C)=O)CCC4(C)C3C[C@H](O)C21C (some centres undefined),inactive,inactive
CO[C@H]1C[C@@H]2CC[C@@H](C)[C@@](O)(O2)C(=O)C(=O)N2CCCC[C@H]2C(=O)O[C@H]([C@@H](C)C[C@@H]2CC[C@@H](O)[C@H](OC)C2)CC(=O)[C@H](C)/C=C(\C)[C@@H](O)[C@@H](OC)C(=O)[C@H](C)C[C@H](C)/C=C/C=C/C=C/1C,inactive,inactive
COc1ccccc1OCCN1CC(COc2cccc3[nH]c4ccccc4c23)OCC1=O (centres undefined),inactive,inactive
CCOc1cccc(NC(=O)c2ccc(N3CCCC3)c(C(F)(F)F)c2)c1,inactive,inactive
Cc1cc2c(F)c(Oc3ncnn4cc(OCC(C)OC(=O)C(C)N)c(C)c34)ccc2[nH]1 (centres undefined),inactive,inactive
C=C1C(=O)O[C@@H]2C[C@H](C)[C@@H]3CC(=O)[C@H](O)[C@@]3(C)C[C@H]12,inactive,inactive
CC(=O)N1CCN(CCOc2ccc(C3CCN(C4=Nn5c(nnc5C(F)(F)F)CC4)CC3)cc2)CC1,inactive,inactive
CC1(C)CCC2(C(=O)OC3OC(COC4OC(CO)C(O)C(O)C4O)C(O)C(O)C3O)CCC3(C)C(=CCC4C5(C)CCC(OC6OCC(O)C(O)C6O)C(C)(C)C5CCC43C)C2C1O (centres undefined),inactive,inactive
CCC(C)c1ccc(NC(=O)Cn2cnc3c2c(=O)n(C)c(=O)n3C)cc1 (centres undefined),inactive,inactive
CCNC(=O)C#Cc1ccc2c(C(=Nc3ccc(CN(C)C)cc3)c3ccccc3)c(O)[nH]c2c1,inactive,inactive
O=C(Nc1ccc(C(F)(F)F)cn1)N1CCN(c2ncccc2C(F)(F)F)CC1,inactive,inactive
Cc1cc(Nc2nc(-c3ccccc3)nc3ccccc23)n[nH]1,inactive,inactive
C[C@H](Oc1cc(-n2cnc3ccc(CN4CCN(C)CC4)cc32)sc1C(N)=O)c1ccccc1C(F)(F)F,inactive,inactive
CC(=O)O[C@H]1[C@@]2(O)C[C@H](C)[C@H](OC(=O)c3ccccc3)[C@@H]2[C@@H](OC(=O)CO)[C@]2(OC(C)=O)C[C@H]3C(=O)C(C)(C)C[C@@H]3[C@@]1(C)[C@H]2OC(C)=O,inactive,inactive

# From PubChem BioAssay (NCATS)
